Results taken from the supplement of paper PMC13380429.
Structures can show the parent of a compound that is named as a salt.

Columns and labels:
[1] = tested on: Vero E6 infected with SARS-CoV-2; experiment: morphology score (similarity to uninfected cells); higher = more like uninfected cells; settings: 24 h
[2] = tested on: Vero E6 infected with SARS-CoV-2; experiment: SARS-CoV-2 infection rate relative to infected DMSO; higher = more infection, active = 60 or less; settings: 24 h

Structure (SMILES)	morphology score [1]	SARS-CoV-2 infection rate [2]
c1ccc2c(c1)Sc1ccccc1N2C[C@H]1CN2CCC1CC2 [levomequitazine] (10 µM)	0.0894	86% (inactive)
C[N+](C)(C)CCCCCC[N+](C)(C)C [hexamethonium] (10 µM)	-0.257	114% (inactive)
C[C@H](N)Cc1c[nH]cn1 [alpha-methylhistamine-dihydrobromide-(S)-(+)] (10 µM)	0.17	99% (inactive)
CCCCCCCCCCCCCCCC(=O)OC[C@H](COP(=O)([O-])OCC[N+](C)(C)C)OC(=O)CCCCCCCCCCCCCCC [colfosceril-palmitate] (10 µM)	0.152	103% (inactive)
Nc1nc2ccc(Cl)cc2c2nc(-c3ccco3)nn12 (10 µM)	0.125	108% (inactive)
C[C@]12CC/C(=N\OCCN)C[C@@H]1C(=O)C[C@@H]1[C@@H]2CC[C@]2(C)C(=O)CC[C@@H]12 [istaroxime] (0.833333 µM)	0.151	102% (inactive)
Nc1nc(F)nc2c1ncn2[C@@H]1O[C@H](CO)[C@@H](O)[C@@H]1O [fludarabine] (10 µM)	-0.0436	107% (inactive)
C[N+]1(C)[C@@H]2CC[C@H]1C[C@@H](OC(=O)C(O)c1ccccc1)C2 (some centres not stated) [homatropine-methylbromide] (10 µM)	-0.0363	104% (inactive)
OCCCCO [1,4-butanediol] (10 µM)	0.0223	105% (inactive)
COc1cc2c(Nc3ccc(Cl)c(Cl)c3F)ncnc2cc1OC[C@@H]1C[C@@H]2CN(C)C[C@@H]2C1 (10 µM)	-0.291	120% (inactive)
CN1C(=O)CC[C@H]1c1cccnc1 [cotinine] (10 µM)	0.0591	108% (inactive)
